Reference: PubChem BioAssay AID2158 (National Center for Advancing Translational Sciences (NCATS), 2009)
Values joined by “and” are separate entries in the source; they are usually repeats but may differ in a detail not shown here. Equal entries are not always repeated. Inconclusive results are not listed. Active and inactive are the calls of the source. Calls follow the shape of the dose curve; as a rule, active = well fitted inhibition curve with a large enough effect; inconclusive = small, poorly fitted or top-dose-only effect; inactive = no such curve, though single readings can be large or run the other way.

target: Cruzipain (Trypanosoma cruzi) (UniProt P25779); assay: Confirmation qHTS Assay for Inhibitors of Cruzain; conditions: purified cruzain, Z-FR-AMC fluorescence, 0.01% Triton; also: nearly all actives have a fitted effect of over 40% in size;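 as to activity change, negative = inhibition: plate controls were uninhibited enzyme control for no effect and buffer wells lacking enzyme for full effect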
Sequence (P25779 123-467 limits assumed): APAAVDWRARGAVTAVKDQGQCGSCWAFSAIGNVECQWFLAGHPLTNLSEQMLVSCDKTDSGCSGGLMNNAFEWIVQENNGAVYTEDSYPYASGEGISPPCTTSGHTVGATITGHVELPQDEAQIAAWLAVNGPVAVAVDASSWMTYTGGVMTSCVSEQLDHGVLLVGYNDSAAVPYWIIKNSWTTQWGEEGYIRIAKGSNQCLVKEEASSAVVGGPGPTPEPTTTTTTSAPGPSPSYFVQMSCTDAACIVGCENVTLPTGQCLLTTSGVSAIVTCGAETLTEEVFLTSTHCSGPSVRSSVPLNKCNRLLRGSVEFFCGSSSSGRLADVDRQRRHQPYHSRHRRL
In short: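 Reaction progress from the 60 s rise in AMC fluorescence (ex 360, em 450 nm) after adding 2 uM Z-FR-AMC. Before this, 1.5 nM cruzain sat 15 min at room temperature with compound in pH 5.5 acetate buffer with 5 mM DTT and 0.01% Triton X-100.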
Potency is read from the fitted curve at half-maximal effect.

SMILES	Potency	activity change, negative = inhibition
O=C(CNC(=O)C1CCCCC1)OC(C(=O)Nc1cc(C(F)(F)F)ccc1Cl)c1ccccc1 (centres undefined)	5.01 µM (active)	–
Cc1ccc2[nH]c(=O)c(CN(Cc3ccco3)Cc3nnnn3Cc3ccco3)cc2c1	–	-6.56% (inactive)
CN(C)c1nc(C#N)nc(N(C)C)n1	14.1 µM (active)	–
Cc1ccc(C)c(CN2C(=O)c3ccccc3Sc3ccc(C(=O)NCc4ccc5c(c4)OCO5)cc32)c1	–	-8.53% (inactive)
CCN(CC)c1nc(C#N)nc(N2CCOCC2)n1	8.91 µM (active)	–
COc1ccccc1N1CCN(C(=O)CN(c2ccccc2OC)S(=O)(=O)c2ccccc2)CC1	–	-10.1% (inactive)
NNC(=O)C(C(=O)OCc1ccccc1)c1ccccc1 (centres undefined)	–	-1.2% (inactive)
Cc1cc2c(C)cc(=O)oc2c2c1NCCC2	–	-19.4% (inactive)
CC(C)(C)c1ccc(C(=O)NCC(=O)OC(C(=O)Nc2cc(C(F)(F)F)ccc2Cl)c2ccccc2)cc1 (centres undefined)	–	-14% (inactive)
CC(C)(C)OC(=O)NCc1nnc(-c2nc3ccccc3[nH]2)o1	–	-4.26% (inactive)
N#Cc1nc(Nc2ccc(C(F)(F)F)cc2)nc(NC2CCCC2)n1	–	2.22% (inactive)
N#Cc1nc(Nc2cc(F)cc(F)c2)nc(NC2CCCC2)n1	0.0631 µM (active)	–
CCOc1ccc(NC(=O)c2ccc(CNc3c(NC4CCCCC4)c(=O)c3=O)cc2)cc1	–	1.77% (inactive)
CC(=O)NCCCc1ccc(C(=O)COC(=O)CNC(=O)c2ccc3ccccc3c2)cc1	–	-5.36% (inactive)
CC(=O)n1cc(/C=C2/N=C(c3ccccc3)OC2=O)c2ccccc21	0.794 µM (active)	–
Cc1csc(N/N=C/c2ccc(O)c([N+](=O)[O-])c2)n1	–	-63.9% (inactive)
O=C(CNC(=O)c1ccncc1)OC(C(=O)Nc1cc(C(F)(F)F)ccc1Cl)c1ccccc1 (centres undefined)	25.1 µM (active)	–
COc1cc2cc(CN(Cc3nnnn3Cc3ccco3)C3CCCCC3)c(=O)[nH]c2cc1OC	14.1 µM (active)	–
O=C(CNC(=O)c1ccc([N+](=O)[O-])cc1)OC(C(=O)Nc1cc(C(F)(F)F)ccc1Cl)c1ccccc1 (centres undefined)	12.6 µM (active)	–
COc1cccc(OC)c1-c1nn2c(-c3n[nH]c4c3CCC4)nnc2s1	–	-13% (inactive) and -10.1% (inactive)

SMILES	Potency	activity change, negative = inhibition
CN1CCN(c2ncc3ncc(=O)n(-c4ccccc4)c3n2)CC1	–	-20% (inactive)
O=C(OCN1C(=O)c2ccccc2C1=O)/C(=C\c1ccco1)NC(=O)c1ccccc1	1.12 µM (active)	–
CC(C)(C)OC(=O)CC(=O)NNC(=O)c1nc2ccccc2[nH]1	–	3.76% (inactive)
COc1ccc(NC(=O)C(OC(=O)CNC(=O)c2ccccc2)c2ccccc2)c(C)c1 (centres undefined)	8.91 µM (active)	–
O=C(NCCc1nc2ccccc2n1CCCOc1cccc2ccccc12)C1CCCCC1	2.24 µM (active)	–
CC(C)(C)OC(=O)NCc1nnc(C(C(=O)OCc2ccccc2)c2ccccc2)s1 (centres undefined)	–	-11.8% (inactive)
O=C(NCC1CC1)c1ccc2nc(-c3ccoc3)c(-c3ccoc3)nc2c1	–	-15.5% (inactive)
O=C(CNC(=O)c1ccccc1)OC(C(=O)Nc1ccc2c(c1)OCO2)c1ccccc1 (centres undefined)	8.91 µM (active)	–
N#Cc1nc(Nc2cccc(-c3ccccc3)c2)nc(NC2CCCC2)n1	2.24 µM (active)	–
O=C(NCCc1nc2ccccc2n1CCCOc1ccc2ccccc2c1)C1CCCCC1	1.12 µM (active)	–
O=C(CNC(=O)c1ccccc1)OC(Cc1ccccc1)C(=O)Nc1cc(C(F)(F)F)ccc1Cl (centres undefined)	7.08 µM (active)	–
Cc1ccccc1OCC(=O)NCC(C)NC(=O)COc1ccccc1C (centres undefined)	–	36.5% (inactive)
COc1ccc2[nH]c(=O)c(CN(Cc3nnnn3Cc3ccco3)C3CCCCC3)cc2c1	14.1 µM (active)	–
O=C(CNC(=O)c1ccc2n[nH]nc2c1)OC(C(=O)Nc1cc(C(F)(F)F)ccc1Cl)c1ccccc1 (centres undefined)	14.1 µM (active)	–
O=C(Nc1ccc(O)c(-c2nc3ccccc3o2)c1)C1(c2ccc([N+](=O)[O-])cc2)CCCC1	–	-1.92% (inactive)
Cc1cccc(Nc2nc(C#N)nc(NC3CCCC3)n2)c1	0.126 µM (active)	–
CCNc1nc(C#N)nc(N2CCCCC2)n1	5.01 µM (active)	–
N#Cc1nc(NCCO)nc(Nc2ccccc2)n1	1.58 µM (active)	–
O=C(NCc1nnc(-c2nc3ccccc3[nH]2)o1)C1CCCCC1	–	-3.39% (inactive)
